The source made the active and inactive calls. Rule for the calls: active = hit-call score of the fitted dose curve at least 0.9, where 1 is the maximum; inactive = score below 0.9.
Tests used:
Details in all cases: mRNA level, 48 h; actives raise or lower the signal
Caspase-3 (Homo sapiens) = Caspase-3 (Homo sapiens) (UniProt P42574); test: LTEA_HepaRG_CASP3: Life Technologies and Expression Analysis (LTEA) Assay for cysteine-aspartic acid protease (CASP3) using HepaRG (AID 2283477)
How it was run: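 HepaRG, 48 h exposure, 8 conc. (top 100 uM, half-log steps, duplicate), 0.5% DMSO vehicle; qRT-PCR of CASP3 transcript, housekeeping-normalised (ACTB/GAPDH/POLR2A); bidirectional curve fit vs DMSO baseline.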

[1] = read-out: Cytochrome P450 (CYP24A1), CYP24A1 (gene 1591); test: LTEA_HepaRG_CYP24A1: Life Technologies and Expression Analysis (LTEA) Assay for Cytochrome P450 (CYP24A1) using HepaRG (AID 2283478)
How it was run: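 qRT-PCR read-out: CYP24A1 transcript levels normalized to three housekeeping genes, bidirectional curve fits against 0.5% DMSO baseline. Human HepaRG cells treated 48 h with chemicals at eight concentrations from 100 uM in half-log steps.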

[2] = read-out: Cytochrome P450 (CYP1A2), CYP1A2 (gene 1544); test: LTEA_HepaRG_CYP1A2: Life Technologies and Expression Analysis (LTEA) Assay for Cytochrome P450 (CYP1A2) using HepaRG (AID 2283479)
How it was run: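 HepaRG, 48 h exposure, top 100 uM, half-log 8-pt, 0.5% DMSO vehicle, duplicates. Readout: TaqMan qRT-PCR of CYP1A2 mRNA, housekeeping-normalized (ACTB/GAPDH/POLR2A). Gain/loss fit relative to DMSO baseline.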

[3] = read-out: cysteine-aspartic acid protease (CASP8), CASP8 (gene 841); test: LTEA_HepaRG_CASP8: Life Technologies and Expression Analysis (LTEA) Assay for cysteine-aspartic acid protease (CASP8) using HepaRG (AID 2283480)
How it was run: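 qRT-PCR readout of CASP8 mRNA, normalized to three housekeeping genes, after 48 h chemical exposure of HepaRG cells; 8-point half-log series, top 100 uM, 0.5% DMSO vehicle. Bidirectional curve fitting against DMSO baseline.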

[4] = read-out: Cytochrome P450 (CYP2B6), CYP2B6 (gene 1555); test: LTEA_HepaRG_CYP2B6: Life Technologies and Expression Analysis (LTEA) Assay for Cytochrome P450 (CYP2B6) using HepaRG (AID 2283481)
How it was run: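 Read-out is CYP2B6 mRNA by TaqMan qRT-PCR, normalized to three housekeeping genes and fitted bidirectionally against 0.5% DMSO baseline. Human HepaRG cells received test chemicals for 48 h, top concentration 100 uM, half-log dilutions.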

[5] = read-out: Cytochrome P450 2C19 (Homo sapiens) (UniProt P33261); test: LTEA_HepaRG_CYP2C19: Life Technologies and Expression Analysis (LTEA) Assay for CYP2C19 using HepaRG (AID 2283482)
How it was run: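 HepaRG, 48 h chemical exposure, 8-pt half-log series from 100 uM in 0.5% DMSO, duplicates. Readout: CYP2C19 mRNA by TaqMan qRT-PCR, housekeeping-normalized. Bidirectional fit vs DMSO baseline; phenobarbital 1mM as induction control.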

CYP2C8 (gene 1558) = test: LTEA_HepaRG_CYP2C8: Life Technologies and Expression Analysis (LTEA) Assay for CYP2C8 using HepaRG (AID 2283483)
How it was run: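 HepaRG (human liver line), 48 h chemical exposure, 8-pt half-log series from 100 uM, 0.5% DMSO vehicle. Readout: CYP2C8 transcript by qRT-PCR, housekeeping-normalized. Bidirectional fit vs DMSO baseline.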

CYP2E1 (gene 1571) = test: LTEA_HepaRG_CYP2E1: Life Technologies and Expression Analysis (LTEA) Assay for CYP2E1 using HepaRG (AID 2283485)
How it was run: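 CYP2E1 transcript measured by Fluidigm qRT-PCR against three housekeeping genes in human HepaRG cells treated 48 h (top 100 uM, half-log steps, 0.5% DMSO vehicle). Gain or loss fitted relative to DMSO baseline.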

CYP4A11 (gene 1579) = test: LTEA_HepaRG_CYP4A11: Life Technologies and Expression Analysis (LTEA) Assay for CYP4A11 using HepaRG (AID 2283486)
How it was run: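 CYP4A11 transcript levels were quantified by TaqMan qRT-PCR after HepaRG human liver cells were treated for 48 hours with test chemicals (top 100 uM, half-log dilutions, 0.5% DMSO). Gain or loss of signal was fitted relative to DMSO.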

Measured: AC50

Cytochrome P450 2C19 (Homo sapiens), sequence (P33261 whole entry, looked up): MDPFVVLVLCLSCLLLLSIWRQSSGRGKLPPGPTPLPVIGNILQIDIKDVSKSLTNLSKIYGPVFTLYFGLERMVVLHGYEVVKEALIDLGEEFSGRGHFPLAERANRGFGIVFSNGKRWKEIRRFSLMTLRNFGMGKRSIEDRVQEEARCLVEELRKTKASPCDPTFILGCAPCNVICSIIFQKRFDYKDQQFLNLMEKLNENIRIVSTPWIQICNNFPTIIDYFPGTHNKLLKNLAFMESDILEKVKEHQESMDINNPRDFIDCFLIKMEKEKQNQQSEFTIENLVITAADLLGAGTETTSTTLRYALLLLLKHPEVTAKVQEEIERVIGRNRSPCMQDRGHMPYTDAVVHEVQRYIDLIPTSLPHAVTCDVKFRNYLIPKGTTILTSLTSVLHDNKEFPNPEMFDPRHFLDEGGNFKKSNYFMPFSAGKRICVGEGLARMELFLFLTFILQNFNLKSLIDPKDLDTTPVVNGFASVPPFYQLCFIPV
Caspase-3 (Homo sapiens), sequence (P42574 whole entry, looked up): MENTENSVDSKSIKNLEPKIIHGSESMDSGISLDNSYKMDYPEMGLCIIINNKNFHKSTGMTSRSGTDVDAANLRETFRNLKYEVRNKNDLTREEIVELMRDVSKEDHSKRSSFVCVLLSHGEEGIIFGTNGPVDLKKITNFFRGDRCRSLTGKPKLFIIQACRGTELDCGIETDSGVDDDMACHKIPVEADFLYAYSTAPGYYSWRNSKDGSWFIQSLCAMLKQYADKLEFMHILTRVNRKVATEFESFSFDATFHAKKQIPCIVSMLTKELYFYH

CC(C)(C)[C@@H](O)[C@@H](Cc1ccc(Cl)cc1)n1cncn1
active: [2] 50 µM | [4] 3.37 µM | [5] 7.33 µM | CYP2E1 (gene 1571) 50 µM | CYP4A11 (gene 1579) 50 µM
inactive: Caspase-3 (Homo sapiens) | [1] | [3] | CYP2C8 (gene 1558)

CCCCC(CC)CN1C(=O)C2C3C=CC(C3)C2C1=O (stereo not given)
active: [2] 82.3 µM | [4] 88.6 µM | [5] 92 µM | CYP2C8 (gene 1558) 88.3 µM | CYP2E1 (gene 1571) 43 µM | CYP4A11 (gene 1579) 36.1 µM
inactive: Caspase-3 (Homo sapiens) | [1] | [3]

CC(C)CCCCCCc1ccc(O)cc1
inactive: all assays above

N#CSCSc1nc2ccccc2s1
active: [1] 12.4 µM | CYP2E1 (gene 1571) 81.2 µM | CYP4A11 (gene 1579) 94.4 µM
inactive: all other assays above

O=C(Nc1ccc([N+](=O)[O-])cc1Cl)c1cc(Cl)ccc1O
active: Caspase-3 (Homo sapiens) 1.89 µM | [2] 0.744 µM | [3] 12 µM | [4] 3.89 µM | [5] 2.22 µM | CYP2C8 (gene 1558) 3.94 µM | CYP2E1 (gene 1571) 2.07 µM | CYP4A11 (gene 1579) 3.41 µM
inactive: [1]

O=C(c1ccc(O)cc1O)c1ccc(O)cc1O
inactive: all assays above

Cc1nn(C)c(Oc2ccccc2)c1C=NOCc1ccc(C(=O)OC(C)(C)C)cc1
inactive: Caspase-3 (Homo sapiens) | [1] | [3]
active: [2] 2.35 µM | [4] 1.68 µM | [5] 29.2 µM | CYP2C8 (gene 1558) 25.7 µM | CYP2E1 (gene 1571) 2.75 µM | CYP4A11 (gene 1579) 2.99 µM

CC(=O)S[C@@H]1CC2=CC(=O)CC[C@]2(C)[C@H]2CC[C@@]3(C)[C@@H](CC[C@@]34CCC(=O)O4)[C@H]12
inactive: [1] | [3]
active: Caspase-3 (Homo sapiens) 50 µM | [4] 52.6 µM | [5] 78.3 µM | CYP2C8 (gene 1558) 82.1 µM | CYP2E1 (gene 1571) 63 µM | CYP4A11 (gene 1579) 51.8 µM

CCN(CC)C(=O)c1cccc(C)c1
active: [4] 3.4 µM | [5] 12.9 µM | CYP2C8 (gene 1558) 9.19 µM | CYP2E1 (gene 1571) 13.4 µM
inactive: all other assays above

O=C(O)c1ccccc1
inactive: all assays above

Oc1ccc(C(c2ccc(O)cc2)C(Cl)(Cl)Cl)cc1
active: Caspase-3 (Homo sapiens) 86.2 µM | [3] 88.4 µM | [4] 81.1 µM | [5] 78.4 µM | CYP2C8 (gene 1558) 93.2 µM | CYP2E1 (gene 1571) 93.8 µM | CYP4A11 (gene 1579) 93.2 µM
inactive: [1] | [2]

N[C@@H](Cc1cc(I)c(Oc2ccc(O)c(I)c2)c(I)c1)C(=O)O
inactive: Caspase-3 (Homo sapiens) | [1] | [3]
active: [4] 40 µM | [5] 61.6 µM | CYP2C8 (gene 1558) 46.8 µM | CYP2E1 (gene 1571) 0.00253 µM | CYP4A11 (gene 1579) 7.94 µM

CCOC(=O)COc1cc(-n2ncc(C(F)(F)F)c(C)c2=O)c(F)cc1Cl
active: [4] 50 µM
inactive: all other assays above

Source: PubChem BioAssay (EPA / NIEHS)
